# Experimental data reported in PubChem BioAssay.
# Activity calls are given as the source filed them.
# Tests used:
# [1] = small molecules captured by biotinylated probe aFSTL3 – biochemical, small-molecule microarray, fluorescence 635/667, stem cell growth factor project, primary screen (AID 1064); details: higher = more signal;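 also: measures binding of the biotinylated anti-FSTL3 antibody to printed compounds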
# [2] = binders from COS7 lysate, DM2A8 probe, primary screen, torsin A project, cell lysate, small-molecule microarray, fluorescence 635/667 (AID 1065); details: higher = more signal, COS7 lysate expressing mutant human TOR1A
# [3] = small molecules captured by biotinylated probe aFGF2 – biochemical, small-molecule microarray, fluorescence 635/667, stem cell growth factor project, primary screen (AID 1067); details: higher = more signal;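 also: measures binding of biotinylated aFGF2 protein to printed compounds on slides; z-score merges feature fluorescence and signal-to-noise across triplicate slides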
# [4] = small molecules captured by biotinylated probe aFGF10 – biochemical, small-molecule microarray, fluorescence 635/667, stem cell growth factor project, primary screen (AID 1071); details: higher = more signal;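 also: score merges 667 nm spot intensity and signal to noise from triplicate slides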
# [5] = target: Neurogenic locus notch homolog protein 2 (Homo sapiens) (UniProt Q04721); test: small molecules binding Notch2 protein – biochemical, small-molecule microarray, 635 nm fluorescence, stem cell growth factors, primary screen (AID 1073); details: higher = more signal
# Sequence of Neurogenic locus notch homolog protein 2 (Homo sapiens) (Q04721 whole entry, looked up, canonical isoform): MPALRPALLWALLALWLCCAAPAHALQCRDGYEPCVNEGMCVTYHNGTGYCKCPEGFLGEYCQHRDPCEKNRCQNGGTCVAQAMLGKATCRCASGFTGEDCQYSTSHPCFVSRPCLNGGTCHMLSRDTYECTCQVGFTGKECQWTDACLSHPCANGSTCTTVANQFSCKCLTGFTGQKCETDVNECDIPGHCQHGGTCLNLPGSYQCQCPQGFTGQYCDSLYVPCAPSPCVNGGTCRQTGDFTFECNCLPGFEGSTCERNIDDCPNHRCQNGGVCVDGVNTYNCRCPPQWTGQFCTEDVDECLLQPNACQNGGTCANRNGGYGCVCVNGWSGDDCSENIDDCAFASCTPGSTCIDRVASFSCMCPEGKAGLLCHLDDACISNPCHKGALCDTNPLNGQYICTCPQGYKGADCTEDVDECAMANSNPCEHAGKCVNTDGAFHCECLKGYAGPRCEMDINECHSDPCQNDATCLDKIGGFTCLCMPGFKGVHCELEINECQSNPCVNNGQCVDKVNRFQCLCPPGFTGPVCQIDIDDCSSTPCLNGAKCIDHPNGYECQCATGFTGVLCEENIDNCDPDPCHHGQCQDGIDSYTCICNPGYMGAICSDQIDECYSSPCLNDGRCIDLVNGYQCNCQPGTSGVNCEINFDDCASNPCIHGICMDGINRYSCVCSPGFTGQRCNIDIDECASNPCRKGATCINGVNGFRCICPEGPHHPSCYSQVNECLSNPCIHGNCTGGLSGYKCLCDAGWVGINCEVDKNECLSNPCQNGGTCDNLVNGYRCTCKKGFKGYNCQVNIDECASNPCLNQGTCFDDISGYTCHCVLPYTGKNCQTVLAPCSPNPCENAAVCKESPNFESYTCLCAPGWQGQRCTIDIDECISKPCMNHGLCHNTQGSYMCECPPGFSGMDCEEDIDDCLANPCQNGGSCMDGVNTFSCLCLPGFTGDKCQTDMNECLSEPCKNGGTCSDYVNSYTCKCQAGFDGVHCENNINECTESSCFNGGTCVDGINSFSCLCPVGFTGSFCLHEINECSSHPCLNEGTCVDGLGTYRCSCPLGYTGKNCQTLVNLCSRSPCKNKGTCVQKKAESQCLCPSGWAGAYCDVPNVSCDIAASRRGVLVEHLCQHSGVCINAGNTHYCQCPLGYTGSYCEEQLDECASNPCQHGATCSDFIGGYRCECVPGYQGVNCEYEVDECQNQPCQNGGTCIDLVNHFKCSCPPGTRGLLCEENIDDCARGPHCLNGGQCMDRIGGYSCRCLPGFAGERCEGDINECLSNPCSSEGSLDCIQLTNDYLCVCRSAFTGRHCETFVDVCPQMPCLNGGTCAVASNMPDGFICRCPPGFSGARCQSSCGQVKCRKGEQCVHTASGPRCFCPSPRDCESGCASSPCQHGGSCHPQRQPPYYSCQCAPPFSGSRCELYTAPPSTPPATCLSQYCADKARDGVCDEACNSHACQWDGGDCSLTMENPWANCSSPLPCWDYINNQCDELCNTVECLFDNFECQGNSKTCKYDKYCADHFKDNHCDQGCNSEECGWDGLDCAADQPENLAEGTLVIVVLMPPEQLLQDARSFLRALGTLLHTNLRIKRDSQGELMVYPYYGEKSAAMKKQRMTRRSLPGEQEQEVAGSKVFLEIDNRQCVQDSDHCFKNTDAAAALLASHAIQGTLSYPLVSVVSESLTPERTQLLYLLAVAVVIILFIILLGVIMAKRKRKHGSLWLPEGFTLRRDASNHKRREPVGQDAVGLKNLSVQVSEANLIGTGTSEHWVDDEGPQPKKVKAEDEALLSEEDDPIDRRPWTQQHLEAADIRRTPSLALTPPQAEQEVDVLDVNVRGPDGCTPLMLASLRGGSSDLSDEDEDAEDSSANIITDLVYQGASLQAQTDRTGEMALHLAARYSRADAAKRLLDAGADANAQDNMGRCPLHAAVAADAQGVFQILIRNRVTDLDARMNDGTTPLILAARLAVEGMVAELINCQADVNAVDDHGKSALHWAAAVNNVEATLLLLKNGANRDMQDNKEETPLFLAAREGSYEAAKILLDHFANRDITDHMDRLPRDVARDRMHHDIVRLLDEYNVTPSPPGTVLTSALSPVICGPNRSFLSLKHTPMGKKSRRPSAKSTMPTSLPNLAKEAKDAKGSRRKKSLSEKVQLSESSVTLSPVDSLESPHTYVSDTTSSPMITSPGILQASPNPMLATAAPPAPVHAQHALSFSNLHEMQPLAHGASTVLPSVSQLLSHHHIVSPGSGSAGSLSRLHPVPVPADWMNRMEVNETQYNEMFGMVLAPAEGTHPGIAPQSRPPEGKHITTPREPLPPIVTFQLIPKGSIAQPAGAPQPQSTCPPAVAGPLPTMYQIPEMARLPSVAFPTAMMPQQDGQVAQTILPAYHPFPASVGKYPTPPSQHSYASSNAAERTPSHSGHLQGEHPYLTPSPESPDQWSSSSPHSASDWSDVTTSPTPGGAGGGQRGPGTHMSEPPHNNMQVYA
# [6] = target: Pro-neuregulin-1, membrane-bound isoform (Homo sapiens) (UniProt Q02297); test: small molecules binding neuregulin-1 protein – biochemical, small-molecule microarray, fluorescence 635/667, psychiatric disease protein project, primary screen (AID 1075); details: NRG1 binding, 635 nm fluorescence, higher = more signal;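 also: score combines 667 nm spot fluorescence with signal to noise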
# Sequence of Pro-neuregulin-1, membrane-bound isoform (Homo sapiens) (Q02297 whole entry, looked up, the tested form may be a part, canonical isoform): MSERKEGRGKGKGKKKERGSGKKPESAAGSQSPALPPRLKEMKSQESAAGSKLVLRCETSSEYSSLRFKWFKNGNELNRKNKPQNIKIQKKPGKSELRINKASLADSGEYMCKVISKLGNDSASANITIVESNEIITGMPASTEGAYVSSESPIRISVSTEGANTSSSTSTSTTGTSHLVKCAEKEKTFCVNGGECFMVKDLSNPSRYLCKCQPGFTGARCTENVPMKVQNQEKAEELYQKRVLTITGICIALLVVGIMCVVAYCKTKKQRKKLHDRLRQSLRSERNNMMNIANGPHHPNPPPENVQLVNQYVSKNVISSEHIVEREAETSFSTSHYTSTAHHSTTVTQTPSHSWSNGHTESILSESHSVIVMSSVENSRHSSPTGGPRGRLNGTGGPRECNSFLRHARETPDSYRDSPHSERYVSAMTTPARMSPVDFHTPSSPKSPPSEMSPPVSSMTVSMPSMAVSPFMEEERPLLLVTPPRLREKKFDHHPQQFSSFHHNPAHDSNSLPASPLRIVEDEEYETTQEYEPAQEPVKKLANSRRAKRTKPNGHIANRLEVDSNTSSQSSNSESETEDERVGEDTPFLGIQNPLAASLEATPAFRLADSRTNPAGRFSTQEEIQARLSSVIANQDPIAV
# [7] = tested on: Neuregulin-1 EGF-like domain; test: small molecules binding NRG1 EGF domain – biochemical, small-molecule microarray, 635 nm fluorescence, primary screen (AID 1081); details: higher = more signal;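 also: binding of the protein to compounds printed on small-molecule microarray slides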
# [8] = FRG1 expression reporter modulators in myotubes – cell-based, C2C12 myotubes, firefly/Renilla luciferase, luminescence, FRG1 inhibition for FSHD, primary screen (AID 1084); details: FRG1 promoter luciferase, higher = more signal, called active from +8 up or from −8 down
# [9] = small molecules captured by biotinylated probe aFST – biochemical, small-molecule microarray, fluorescence 635/667, stem cell growth factor project, primary screen (AID 1086); details: higher = more signal;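 also: score merges 667 nm fluorescence with signal-to-noise of each printed compound spot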
# [10] = binders of probe aHhip on microarray, primary screen, stem cell growth factor project, biochemical, small-molecule microarray, fluorescence 635/667 (AID 1087); details: higher = more signal;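 also: score merges spot fluorescence at 667nm with spot signal to noise ratio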
# [11] = tested on: PRMT1 (protein arginine N-methyltransferase 1); test: small molecules binding arginine methyltransferase PRMT1 – biochemical, small-molecule microarray, 635 nm fluorescence, primary screen (AID 1088); details: higher = more signal;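 also: binding of Prmt1 protein to compounds spotted on small-molecule microarray slides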
# [12] = growth effects on S. cerevisiae YJM789 – YJM789 clinical isolate, OD600, 24 h, basal, primary screen (AID 1089); details: higher = more signal, called active from +8 up or from −8 down;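 also: growth of clinical yeast isolate S. cerevisiae YJM 789 seeded 1000 cells per well; test concentration not given here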
# [13] = S. pombe growth modifiers, basal conditions – strain 972, OD600, 24 h, no modulator, primary screen (AID 1090);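 also: basal condition with compound alone and no growth modifier present; test concentration not given here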; details: S. pombe 972 growth, higher = more signal, called active from +8 up or from −8 down
# [14] = budding yeast growth modifiers under rapamycin – strain BY4716, OD600, 96 h, primary screen (AID 1091); also: test concentration not given here; details: S. cerevisiae BY4716 + rapamycin, higher = more signal, called active from +8 up or from −8 down
# [15] = target: Torsin-1A-interacting protein 2 (Homo sapiens) (UniProt Q8NFQ8); test: small molecules binding lysate-expressed LULL1 – cell lysate, human LULL1 lysate, 635/667 nm fluorescence, primary screen (AID 1092); details: small-molecule microarray, hLULL1 lysate binding, 635 nm fluorescence; higher = more signal;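 also: probe is lysate of COS7 cells overexpressing human LULL1; score merges per-feature 667 nm fluorescence with signal-to-noise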
# Sequence of Torsin-1A-interacting protein 2 (Homo sapiens) (Q8NFQ8 whole entry, looked up): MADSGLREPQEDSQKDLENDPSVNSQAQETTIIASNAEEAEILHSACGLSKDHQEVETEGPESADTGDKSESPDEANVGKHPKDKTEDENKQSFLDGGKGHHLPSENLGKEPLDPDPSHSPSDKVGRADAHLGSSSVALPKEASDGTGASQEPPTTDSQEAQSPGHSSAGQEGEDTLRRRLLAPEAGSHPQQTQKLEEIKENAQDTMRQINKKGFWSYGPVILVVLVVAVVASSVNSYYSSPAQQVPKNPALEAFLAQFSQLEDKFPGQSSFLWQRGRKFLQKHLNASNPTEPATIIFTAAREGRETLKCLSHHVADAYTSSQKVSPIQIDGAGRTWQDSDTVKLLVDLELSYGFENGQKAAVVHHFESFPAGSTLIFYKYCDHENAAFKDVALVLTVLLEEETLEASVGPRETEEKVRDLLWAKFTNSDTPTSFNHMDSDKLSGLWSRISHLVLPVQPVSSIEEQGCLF
# [16] = optical density change of DRC41 E. coli – strain DRC41, OD650, 24 h, E. coli filamentation project, primary screen (AID 1093);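 also: MC1000 strain lacking acrAB efflux and sulA so SOS filamentation is blocked; test concentration not given here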; details: E. coli DRC41 growth, higher = more signal, called active from +8 up or from −8 down
# [17] = probe aLefty2 binding to arrayed compounds – biochemical, biotinylated probe, 635/667 nm fluorescence, primary screen (AID 1094); details: small-molecule microarray, higher = more signal;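 also: score merges spot fluorescence near 667 nm with spot signal-to-noise ratio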
# [18] = tested on: Noggin (protein binding on small-molecule microarray); test: small molecules binding Noggin protein – biochemical, 635/667 nm fluorescence, primary screen (AID 1095); details: 635 nm fluorescence, higher = more signal;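 also: score merges 667 nm feature fluorescence with signal to noise over triplicate slides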
# [19] = target: Neurogenic locus notch homolog protein 3 (Homo sapiens) (UniProt Q9UM47); test: small molecules binding NOTCH3 protein – biochemical, 635/667 nm fluorescence, primary screen (AID 1096); details: small-molecule microarray, 635 nm fluorescence, higher = more signal
# [20] = probe aEGFR binding to arrayed compounds – biochemical, biotinylated probe, 635/667 nm fluorescence, primary screen (AID 1097); details: small-molecule microarray, higher = more signal;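 also: probe is a biotinylated anti-EGFR antibody binding compounds printed on slides; score combines fluorescence near 667 nm and signal to noise of each spot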
SMILES,composite z-score [1],composite z-score [2],composite z-score [3],composite z-score [4],composite z-score [5],composite z-score [6],composite z-score [7],z-score [8],composite z-score [9],composite z-score [10],composite z-score [11],z-score [12],z-score [13],z-score [14],composite z-score [15],z-score [16],composite z-score [17],composite z-score [18],composite z-score [19],composite z-score [20]
COc1ccc(CCNC(=O)[C@@]2(Sc3ccc(C)cc3)CC(=O)N(C3CCCCC3)[C@@H]2c2ccc(CO)cc2I)cc1,-0.113,0.567,0.0561,0.773,1.23,1.29,1.02,-1.57 (inactive),0.306,-0.0237,1.42,-1.11 (inactive),0.0408 (inactive),0.766 (inactive),2.71,-0.0209 (inactive),-0.0823,0.53,1.1,0.0414
C[N+](C)(C)CCCC[C@@H]1NC(=O)[C@@H]2C[C@H](C(=O)NCCCCCN)[C@H](c3cccc(OCCO)c3)N2C1=O,0.6,1.6,-0.0253,0.506,1.14,2.15,1.08,-0.992 (inactive),0.877,0.161,1.28,-0.465 (inactive),-2.09 (inactive),0.371 (inactive),2.15,-0.291 (inactive),0.231,-0.0236,0.182,-0.0037
[N-]=[N+]=Nc1ccccc1[C@H]1OC(c2ccc(OCCCO)cc2)=N[C@@]1(Cc1ccccc1)C(=O)O,0.0481,0.466,0.0363,0.641,1.05,1.69,1.3,1.02 (inactive),0.693,-0.374,1.3,0.206 (inactive),-0.329 (inactive),-1.06 (inactive),3.3,0.355 (inactive),-0.0152,0.875,1.11,-0.0351
CCCC#C[Si](O[C@H](CC)c1cn([C@H](CO)Cc2ccccc2)nn1)(C(C)C)C(C)C,-0.503,0.236,-0.0856,0.449,0.769,0.471,0.988,0.889 (inactive),-0.0393,-0.0003,0.869,-0.843 (inactive),-10.7 (active),-2.6 (inactive),1.48,0.858 (inactive),0.0166,0.681,0.584,-0.0563
